A selection: hits, their analogues and other compounds. The true share with any hit is near 3.5%.
BH1578 lux ind – quorum light induction in luxS cqsA deficient V. cholerae; 0.16% of 350,000 active; V. cholerae BH1578 lux reporter, luminescence, 6 h; AID 588436; activation, % at 18.7 µM; in the data active means activation mostly above about 9.7%, no sharp cut-off; inconclusive means no clear call, values can overlap the other calls; inactive means mostly below about 3.7%
BoNT-F LC inh – BoNT F light chain protease inhibition. Multiplex microsphere protease cleavage assay, flow cytometry. inhibition, % at 10 µM. 0.22% of 360,000 active; in the data active means inhibition above about 35%, passing the limit was not always enough; inconclusive means no clear call, values can overlap the other calls
Anthrax LF prot – anthrax lethal factor protease inhibition; P15917; multiplex microsphere protease cleavage assay, LF; inhibition, % at 10 µM; 0.12% of 360,000 active
Target sequence (P15917 whole entry, looked up): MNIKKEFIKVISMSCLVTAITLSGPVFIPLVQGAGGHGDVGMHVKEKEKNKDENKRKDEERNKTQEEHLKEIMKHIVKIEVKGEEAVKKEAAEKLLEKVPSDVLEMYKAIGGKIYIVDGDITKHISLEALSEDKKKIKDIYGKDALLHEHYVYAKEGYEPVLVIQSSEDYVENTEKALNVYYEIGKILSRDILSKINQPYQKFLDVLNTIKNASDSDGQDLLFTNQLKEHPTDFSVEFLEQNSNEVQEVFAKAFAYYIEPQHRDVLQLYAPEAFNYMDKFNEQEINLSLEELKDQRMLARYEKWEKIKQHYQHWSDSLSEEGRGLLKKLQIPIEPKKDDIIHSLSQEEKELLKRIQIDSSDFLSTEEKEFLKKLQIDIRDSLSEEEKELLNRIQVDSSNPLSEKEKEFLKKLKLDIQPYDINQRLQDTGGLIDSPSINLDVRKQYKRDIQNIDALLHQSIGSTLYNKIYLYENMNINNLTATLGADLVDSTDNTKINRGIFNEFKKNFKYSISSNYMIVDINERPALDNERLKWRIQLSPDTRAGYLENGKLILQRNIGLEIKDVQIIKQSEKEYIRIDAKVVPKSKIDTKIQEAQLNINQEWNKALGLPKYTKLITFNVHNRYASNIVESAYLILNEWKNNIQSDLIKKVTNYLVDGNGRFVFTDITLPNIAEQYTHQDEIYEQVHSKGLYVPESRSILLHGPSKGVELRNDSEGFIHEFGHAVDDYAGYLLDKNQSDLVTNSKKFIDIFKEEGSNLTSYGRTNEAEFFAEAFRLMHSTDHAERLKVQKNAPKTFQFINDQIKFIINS
Bead autofluor – flagged as autofluorescent in microsphere protease counterscreen | compound autofluorescence counterscreen, microsphere flow cytometry; hits give high values | fluorescence intensity (concentration not given with the values) | 3.1% of 360,000 active | AID 624483; in the data active means fluorescence intensity above about 16000; inconclusive means no clear call, values can overlap the other calls
BoNT A protease – inhibitors of Botulinum neurotoxin A light chain protease | multiplex microsphere protease substrate cleavage, flow cytometry | inhibition, % at 10 µM | 0.17% of 360,000 active | AID 588499
Of the large screens only hits and unclear results are named; the others gave an inactive call. Unless noted, no stated cut-off is given here; in the data, active means inhibition above about 30%; inconclusive means no clear call, values can overlap the other calls; inactive means below that.

CC(CCC(=O)O)C1CCC2C3C(O)CC4CC(O)CCC4(C)C3CC(O)C12C (stereo unspecified)	none
Cc1ccc(N(C(C)C(=O)O)S(=O)(=O)c2c(C)[nH]c(=O)[nH]c2=O)cc1 (stereo unspecified)	none
COC(=O)c1ccc(C(=O)OC)nc1	BoNT-F LC inh 35
Cc1ccc(N(CN2CCCC2=O)C(=O)c2ccc(OC(C)C)cc2)cc1	Bead autofluor 19242, BoNT A protease inconclusive
CC1CCN(CCCNC(=O)c2cc3sccc3n2C)CC1	Bead autofluor 20532
Cc1cccc(C)c1NC(=O)Nc1ccc(S(N)(=O)=O)cc1	BoNT-F LC inh inconclusive
CCCCNC(=S)N/N=C1\C(=O)c2cccc3cccc1c23	Bead autofluor 20454
CCOC(=O)c1ccc(NC(=O)COC(=O)c2cccc(Oc3ccccc3)c2)cc1	none
Cc1cccc(CC(=O)N2CCC(N3CCC(C(=O)N4CCOCC4)CC3)CC2)c1	none
COc1ccc(-c2nc3oc4cc(OC)ccc4c(=O)c3c(=O)n2Cc2ccco2)cc1	Bead autofluor 20811
CCn1ncc(C2=NOC(C(=O)Nc3ccc(C)cc3)C2)c1C (stereo unspecified)	none
Cc1cc(C)n2nc(-c3sccc3-n3cccc3)cc2n1	none
CCOc1ccccc1C(=O)N(Cc1ccco1)C1CCS(=O)(=O)C1 (stereo unspecified)	none
CCOc1cc(C)nc(NCc2ccccc2)n1	none
Cn1c(=O)oc2cc(S(=O)(=O)Nc3cccc(C(=O)O)c3)ccc21	Bead autofluor 19703
O=C(O)c1cccc(S(=O)(=O)N2CCC(n3nnc4cc(C(F)(F)F)ccc43)CC2)c1	none
CCOc1ccc(C2C(=O)N(C3CCCCC3)CC(=O)N2CC2CCCO2)cc1OC (stereo unspecified)	none
COc1ccc(C(OC(=O)c2ccco2)C(=O)NC2CCCCC2)cc1 (stereo unspecified)	none
COc1ccc(C2C(=O)N(C3CCCCC3)CC(=O)N2CCc2ccccc2)cc1OC (stereo unspecified)	Bead autofluor 21105
O=C(NCc1ccccc1)C1CC2CCCC(C1)C2=O (stereo unspecified)	Bead autofluor 17138, BoNT A protease inconclusive
CN(C)c1cc[n+](CC(=O)c2ccc(OC(F)F)cc2)cc1	none
COC(CNC(=O)c1ccc2c(c1)nc(C)n2-c1cc(C)cc(C)c1)OC	none
COCC(=O)NC1CCN(CC(=O)Nc2ccccc2[N+](=O)[O-])CC1	none
CC1=C(C(=O)Nc2cccnc2)C(c2cccnc2)n2nc(-c3cccs3)nc2N1 (stereo unspecified)	none
Cc1cccc2c1OCC/C2=N\NC(=O)COc1ccccc1Cl	Bead autofluor 22273
CN(c1ccccc1)C(c1ccc(F)cc1)c1nnnn1CC1CCCO1 (stereo unspecified)	Bead autofluor 16681
COc1ccc(NC(=O)C2CC(=O)NC3=C2C(=O)CC(C)(C)C3)cc1 (stereo unspecified)	Bead autofluor 23174
Cc1nc(NCc2ccco2)[nH]c(=O)c1CCC(C)C	Bead autofluor 21901
O=C(Nc1ccc(Cl)cc1)c1ccc(-n2cncn2)c([N+](=O)[O-])c1	Bead autofluor 24392
CCS(=O)(=O)Nc1ccc(C(=O)c2ccccc2)cc1	none
COc1ccc(N(CC(=O)N/N=C(\C)c2ccc(OC)c(OC)c2)S(=O)(=O)c2ccccc2)cc1	none
O=C(NC1CCCCC1)c1cccc2c1C(=O)c1ccc(N3CCCC3)cc1S2(=O)=O	none
COCCn1c(-c2ccc(Cl)cc2)nc2oc3cc(OC)ccc3c(=O)c2c1=O	none
Cc1ccc(SCc2nc3ccccc3n2CC(=O)Nc2c(C)cccc2C)cc1	Bead autofluor 22196
CCCNC(=O)N[C@@H](Cc1ccccc1)C(=O)OC	Bead autofluor 22925, BoNT A protease inconclusive
COc1cccc(OC)c1C(=O)Nc1ccc(S(=O)(=O)Nc2ncccn2)cc1	none (no result: BoNT-F LC inh, Anthrax LF prot, Bead autofluor, BoNT A protease)
Cc1cc(C)n(-c2nc(SCC(=O)O)c3c4c(sc3n2)COC(C)(C)C4)n1	none
O=c1nc2ccccc2c2n1CC(CN1CCN(c3cccc(Cl)c3)CC1)N2 (stereo unspecified)	Bead autofluor 17652
CCc1nc2ccccc2n(CCOCCn2c(=O)c(CC)nc3ccccc32)c1=O	Bead autofluor 21722
CCc1ccc2oc(C(=O)NCc3ccncc3)c(C)c2c1	Bead autofluor 16440
Cn1c(SCC(=O)Nc2ccc3c(c2)n(C)c(=O)n3C)nnc1-c1ccncc1	none
CC(C)OC(=O)c1nnn(-c2nonc2N)c1CN1CCc2ccccc2C1	none
c1ccc(CN2CN=C(Nc3nc4ccccc4s3)NC2)cc1	Bead autofluor 16724
O=C1CCCc2oc3c(cc(NS(=O)(=O)c4ccc5c6c(cccc46)C(=O)N5)c4ccccc43)c21	none
C[C@H](NC(=O)c1ncn2c1C(=O)N[C@@H](C)C2)C(=O)OC(C)(C)C	none
Cc1ccc(N(Cc2ccccc2)C(=O)c2ccc(S(=O)(=O)N3CCOCC3)cc2)cc1	Bead autofluor 27784
O=C(Nc1ccc2c(c1)nc1n2CCOC1)C1CCCCC1	none
NS(=O)(=O)c1ccc(CCNC(=O)C2CCCCN2S(=O)(=O)c2ccccc2)cc1 (stereo unspecified)	Bead autofluor 21340
Cn1cnnc1SCC(=O)N(Cc1ccc2c(c1)OCO2)C1(C(=O)NC2CCCCC2)CCCC1	Bead autofluor 22413
CC(C(N)=O)N1C(=O)NC2(CCCc3ccccc32)C1=O (stereo unspecified)	none
CCOC(=O)C1=C(COC(=O)C(C)(C)Oc2ccc(Cl)cc2)NC(=O)NC1C (stereo unspecified)	none
CCc1ccc(NC(=O)c2cccnc2)cc1	Bead autofluor 21122, BoNT A protease inconclusive
CCOC(=O)NC1(C(F)(F)F)C(=O)N(Cc2ccccc2)C2=C1C(=O)CC(C)(C)C2 (stereo unspecified)	Bead autofluor 25964
Cc1ccccc1NC(=O)C1CC(=O)N(c2ccc3c4c(cccc24)CC3)C1 (stereo unspecified)	BH1578 lux ind 25
COc1ccccc1NS(=O)(=O)c1cc(NC(=O)c2[nH]c(C)c(C(C)=O)c2C)ccc1N1CCOCC1	none (no result: BoNT-F LC inh, Anthrax LF prot, Bead autofluor, BoNT A protease)
Cc1ccc(N2CC(C(=O)Nc3cccc(S(=O)(=O)N4CCOCC4)c3)CC2=O)cc1 (stereo unspecified)	none
Fc1ccc(C(c2nnnn2C2CCCCC2)N2CCCC2)cc1 (stereo unspecified)	none
CCc1sc(N(C(=O)Cc2ccccc2)c2ccccc2F)nc1-c1ccc(C)cc1	none
Cc1ccccc1-c1ccc(C(=O)NCc2ccccc2)o1	none
CCOC(=O)c1sc2nc(CC(=O)OC)nc(NCCN(CC)CC)c2c1C	Bead autofluor 18785
CCCn1cc(C(CC(=O)O)C(=O)O)c2ccccc21 (stereo unspecified)	Bead autofluor 24400
O=S(=O)(Nc1ncccn1)c1ccc(NC(=S)NCc2cccnc2)cc1	none
CC(=O)c1cc(F)c(N2CCN(c3ccc([N+](=O)[O-])cc3F)CC2)cc1C	Bead autofluor 20270
CN(c1ccccc1C(=O)Nc1ccc(CC#N)cc1)S(=O)(=O)c1ccccc1	none

Screening data from PubChem.
